p53ts 32C kill – qHTS Screen for Compounds that Selectively Target Cancer Cells with p53 Mutations: Cytotoxicity of p53ts Cells at the Permissive Temperature | 130,000 tested, 0.93% active | H1299-p53A138V at 32C, ATP luminescence viability, 24 h | AID 924, 2007 | Potency, µM (doses to about 46.1 µM), most hits filed as cytotoxic; further: nearly all actives have a fitted effect of over 55% in size
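Cells: H1299 p53ts (A138V), 600/well, pre-incubated 16–30 h at 37C. Cpd up to 46 uM, 24 h, 32C. Readout: ATPlite luminescence, 20 min RT. Normalization: DMSO vs tamoxifen 100 uM. AC50 by Hill equation.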
p53ts 39C kill – qHTS Screen for Compounds that Selectively Target Cancer Cells with p53 Mutations: Cytotoxicity of p53ts Cells at the Nonpermissive Temperature | H1299-p53A138V viability at 39C, ATP luminescence, 24 h | Potency, µM (top dose mostly 46.1 µM), usual class: cytotoxic | 130,000 tested, 1.5% active | AID 902, 2007; further: nearly all actives have a fitted effect of over 55% in size
Peg3 imprint – qHTS Assay for Compounds that Induce Erasure of Genomic Imprints; AID 1948, 2009; mouse ES Peg3-LacZ reporter, beta-gal luminescence, 40 h; 110,000 tested, 0.02% active; Potency, µM (series often up to 60.7 µM), actives largely listed as activators
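Readout: BetaGlo luminescence (5 min, room temp) for LacZ from the normally silent maternal Peg3 allele in female Peg3LacZ-Neo ES cells. Cells 300/well, 40 h, 37C, 5% CO2. Data normalized per plate to negative controls.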
A number is an active result; 0 = inactive; ? = inconclusive; - = no result shown; ! = not confirmed by another sample; [ ] = dose if it differs, or a comment. Shown are actives, neighbours in structure and some others; about 1.6% of the full set was active somewhere. The call rests on the fitted dose curve; in most records, active means well fitted curve in the direction sought with a large enough effect; inconclusive means small, poorly fitted or top-dose-only effect, or another doubt; inactive means no such curve, though single readings can be large; an effect the other way counts as inactive or inconclusive.

SMILES	p53ts 32C kill	p53ts 39C kill	Peg3 imprint
Cc1ccc(S(=O)(=O)/C=C\C#N)cc1	13µM	13µM	0
Cc1ccccc1Nc1nn2c(=O)c3ccc(C(=O)NCc4ccccc4)cc3nc2s1	0	0	0[10.9 µM]
CCOc1ccc(-c2oc3cc(Cl)ccc3c(=O)c2O)cc1OC	0	7.9µM	0[10.9 µM]
COc1c(-c2coc3cc4c(cc3c2=O)CC(O)C(C)(C)O4)ccc2c1C=CC(C)(C)O2 (configuration not stated)	?	25.1µM	0
CS(=O)(=O)N1CCC2(CC1)CN(c1cccc(-c3ccccc3)c1)C2	0	0	-
CSc1ccc(CCNC(=O)C(C)n2nc(C)c3sc4ccccc4c3c2=O)cc1 (configuration not stated)	10µM	10µM	0[10.9 µM]
Cc1cccc(C(=O)Nc2sc3c(c2C(=O)Nc2ccccc2)CCC3)c1	0	0	0[10.9 µM]
C#C[C@@]1(O)CCC2C3CCc4cc(O)ccc4C3CC[C@@]21C (some centres not stated)	0	0	0
COc1ccc(C(=O)/C=C/c2cn(CC(O)CN(CC(C)C)CC(C)C)c3ccccc23)cc1 (configuration not stated)	0	0	0[10.9 µM]
COC(=O)c1c(SCC(=O)Nc2ccccc2OC)[nH]c2ccccc2c1=O	0	?	0[10.9 µM]
Cc1cccc(Nc2nnc(-c3ccc(C)c(S(=O)(=O)NCC4CCCO4)c3)c3ccccc23)c1 (configuration not stated)	0	0	0[10.9 µM]
C=CCOC(=O)c1sc(NC(=O)c2ccco2)nc1C	10µM	?	0
CO[C@@H]1COC(=O)[C@H](CCSC)NC(=O)C/C=C\[C@@H](C)COC(=O)[C@@H]2CCCN2C(=O)C/C=C\[C@H]1C	0[9.22 µM]	0[9.22 µM]	-
CCOC(=O)Cc1ccc(NC(=O)n2ncc3cc(Cl)ccc32)cc1	0	0	0[10.9 µM]
Cc1ccc(Cn2cc(S(=O)(=O)c3ccccc3)c(=O)c3cc(F)c(N4CCOCC4)cc32)cc1	0	-	-
FC(F)(F)c1cc(-c2ccco2)nc(NCc2cccs2)n1	?	20µM	0
CCOc1ccc(C2CC(c3c(O)n(C4CCCCC4)c(=O)[nH]c3=O)=Nc3ccccc3S2)cc1 (configuration not stated)	0	0	0[10.9 µM]
COc1cccc(C(=O)Nc2ccccc2C(=O)OCc2cc(=O)n3c(C)csc3n2)c1	0	0	0[10.9 µM]
COc1ccccc1OCCCSc1nc(-c2ccc(C(C)(C)C)cc2)nc2cc(=O)[nH]n12	0	0	0[10.9 µM]
CCOc1ccc(-c2c(C)nn3c(C)c(C(=O)NCC(C)c4ccccc4)cnc23)cc1OCC (configuration not stated)	0	0	0[10.9 µM]
Cc1cccc(OCC(=O)Nc2ccc(-c3nc4cc(C)ccc4o3)c(O)c2)c1	0	10µM	0[10.9 µM]
CN1CCN(c2ncc3nc(CCc4ccccc4)c(=O)n(CCc4ccccc4)c3n2)CC1	?	?	0
c1ccc(Nc2nc(-c3ccc4c(c3)OCO4)nc3ccccc23)cc1	?	?	0
Cc1nn(-c2ccc(N3CCCCC3)nn2)c(C)c1CCC(=O)Nc1cccc(F)c1	?	?	0[10.9 µM]
COc1ccc(-c2cn3nc(N4CCCC(C(=O)NCc5ccc(Cl)cc5)C4)sc3n2)cc1 (configuration not stated)	0	0	0[10.9 µM]
SMILES	p53ts 32C kill	p53ts 39C kill	Peg3 imprint
N#Cc1c(-c2ccccc2)no[n+]1[O-]	?	15.8µM	0
Cc1ccc(C)c(Nc2nn3c(=O)c4ccc(C(=O)NCc5cccs5)cc4nc3s2)c1	16µM	?	0[10.9 µM]
COCC(C)NC(=O)c1cc2c(=O)n3cccc(C)c3nc2s1 (configuration not stated)	0	0	0[10.9 µM]
CN(Cc1ccco1)c1ccnc(-c2ccccc2C(F)(F)F)n1	0	0	?
CC1=C(c2ccc(C)c(C)c2)S(=O)(=O)N=C1N1CCC(C(=O)N2CCCCC2)CC1	0	0	0[10.9 µM]
O=c1c(-c2cccs2)nc2cnc(N3CCNCC3)nc2n1-c1ccccc1	0	0	-
CCOC(=O)c1ccccc1NC(=O)Nc1cc2c(cc1N1CCCCC1)n(C)c(=O)n2C	0	0	0[10.9 µM]
CCc1cccc(NC(=O)Cn2c(=O)n(CC(=O)NCCc3ccccc3)c(=O)c3ccccc32)c1	10µM	6.3µM	0[10.9 µM]
O=C(O)CCn1cnc2c(=S)nc[nH]c21	0[9.22 µM]	0[9.22 µM]	0[10.9 µM]
CCOc1ccc2oc(=O)cc(CN3CCN(c4ccccc4OC)CC3)c2c1	0	0	0[10.9 µM]
Cc1ccccc1-n1c(SCc2ccc(Cl)cc2)nc2[nH]ncc2c1=O	0	0	0[10.9 µM]
O=c1c(CCc2ccccc2)nc2cnc(N3CCNCC3)nc2n1CCc1ccccc1	13µM	10µM	-
O=C(Nc1ccc2c(c1)OCO2)C1CCCN(c2nc3ccccc3s2)C1 (configuration not stated)	20µM	?	0
CCSc1nc(-c2cccc(Cl)c2)nc2c1Cc1c(CO)cnc(C)c1O2	0	0	0[10.9 µM]
Cc1ccc(NC2=C(CC(=O)O)C(c3ccc(F)cc3)N(c3ccc(C)cc3)C2=O)cc1 (configuration not stated)	0	?	0[10.9 µM]
O=C(N/N=C/C=C\c1ccccc1[N+](=O)[O-])c1cc(-c2ccc3ccccc3c2)n[nH]1	0	0	-
c1ccc(N2CCN(c3nc4cc5c(cc4s3)OCCO5)CC2)cc1	0	0	0
Cc1c(Cl)cccc1-c1ccc(/C=C(\C#N)c2nc3ccccc3[nH]2)o1	?	13µM	0[10.9 µM]
CC(C)=CCC/C(C)=C/CO/N=C1/C[C@@H](O)[C@@H](O)[C@@H]2[C@@H]3C(=O)N(C[C@@H]4CCCO4)C(=O)[C@H]3CC[C@@H]12	0[9.22 µM]	0[9.22 µM]	-
CC(C)(C)CC(C)(C)c1ccc(O)c(Cc2ccc(Cl)cc2Cl)c1	?	25.1µM	0
CCc1cccc(NC(=O)C(Cc2ccccc2)NS(=O)(=O)c2ccc3c(c2)c(=O)n(C)c(=O)n3C)c1 (configuration not stated)	0	0	0[10.9 µM]
CCOc1ccc(C(=O)Nc2cc(C)on2)cc1	2.51µM	3.16µM	0
CC1=CC(=O)C2C(C)(C)CCC[C@@]2(C)[C@@]1(O)CCc1ccoc1 (some centres not stated)	0	0	0
CCOC(=O)N1CCC(NC(=O)c2cnn(-c3cccc(F)c3)c2-n2cccc2)CC1	0	0	0[10.9 µM]
O=S(=O)(c1ccc2c(c1)CCN2)N1CCCCCC1	0	0	0[10.9 µM]
SMILES	p53ts 32C kill	p53ts 39C kill	Peg3 imprint
CCN(CC)CCNC(=O)c1ccc2c(=O)n3nc(Nc4ccccc4OC)sc3nc2c1	0	?	0[10.9 µM]
CC(C)OCCCNC(=O)CN1C(=O)COc2ccc(S(=O)(=O)N3CCOCC3)cc21	0	0	0[10.9 µM]
CCc1ccc(NC(=O)CSc2cn(CC(=O)N3CCCC3)c3ccccc23)cc1	0	0	0[10.9 µM]
COC(=O)c1ccc(C(NC(=O)OCc2ccccc2)/C(F)=C/[C@@H](C)C(=O)NCCc2c[nH]c3ccc(OC)cc23)cc1 (some centres not stated)	0	0	0
NC(CCC(=O)NC(CCSC(CC(=O)O)C(=O)O)C(=O)NCC(=O)O)C(=O)O (configuration not stated)	0	0	0
CC1CCN(CC[C@@H]2CCCN2S(=O)(=O)c2cccc(O)c2)CC1	0	0	-
COc1cc2ccccc2cc1C(=O)Nc1ccc2oc(-c3cccc(C)c3)nc2c1	0	0	0[10.9 µM]
Cc1cc(C)cc(OC(=O)c2cc(-c3ccc4c(c3)OCCO4)on2)c1	?	12.6µM	0[10.9 µM]
O=c1c(-c2ccc3c(c2)OCCO3)coc2cc(O)cc(O)c12	13µM	7.9µM	0
CCOc1sc2nc(C)n(CC(=O)Nc3cccc(C)c3)c(=O)c2c1C	0	0	0[10.9 µM]
O=C(Nc1sc2c(c1C(=O)O)CCCCC2)c1ccco1	13µM	13µM	0
